Data from PubChem BioAssay.
Activity calls are given as the source filed them. Unless noted, no rule for the calls is given here.

Assays:
[1] = HepG2 liver cancer cell viability effects, profiling panel, resazurin fluorescence, 24 h, PK04 Diversity Set (AID 1172); conditions: higher = more signal
[2] = basal S. cerevisiae growth modulation, no modifier, primary screen, OD600, strain BY4716, 24 h, basal condition (AID 1173); conditions: OD600, 24 h, higher = more signal, called active from +8 up or from −8 down
[3] = MM1S myeloma cell viability, profiling panel, resazurin fluorescence, basal, 24 h, PK04 Diversity Set (AID 1174); conditions: higher = more signal, called active from +8 up or from −8 down;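 also: MM1S multiple myeloma cell line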
[4] = target: Dihydroorotate dehydrogenase (quinone), mitochondrial (Plasmodium falciparum (isolate 3D7)) (UniProt Q08210); test: PfDHODH enzyme inhibitors, primary screen, biochemical, C-terminal His tag, absorbance 600 nm (AID 1175); conditions: DCIP absorbance 600 nm, higher = more signal, called active from +8 up or from −8 down;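 also: recombinant parasite enzyme with a five histidine tag at its C terminus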
Dihydroorotate dehydrogenase (quinone), mitochondrial (Plasmodium falciparum (isolate 3D7)), sequence (Q08210 whole entry, looked up): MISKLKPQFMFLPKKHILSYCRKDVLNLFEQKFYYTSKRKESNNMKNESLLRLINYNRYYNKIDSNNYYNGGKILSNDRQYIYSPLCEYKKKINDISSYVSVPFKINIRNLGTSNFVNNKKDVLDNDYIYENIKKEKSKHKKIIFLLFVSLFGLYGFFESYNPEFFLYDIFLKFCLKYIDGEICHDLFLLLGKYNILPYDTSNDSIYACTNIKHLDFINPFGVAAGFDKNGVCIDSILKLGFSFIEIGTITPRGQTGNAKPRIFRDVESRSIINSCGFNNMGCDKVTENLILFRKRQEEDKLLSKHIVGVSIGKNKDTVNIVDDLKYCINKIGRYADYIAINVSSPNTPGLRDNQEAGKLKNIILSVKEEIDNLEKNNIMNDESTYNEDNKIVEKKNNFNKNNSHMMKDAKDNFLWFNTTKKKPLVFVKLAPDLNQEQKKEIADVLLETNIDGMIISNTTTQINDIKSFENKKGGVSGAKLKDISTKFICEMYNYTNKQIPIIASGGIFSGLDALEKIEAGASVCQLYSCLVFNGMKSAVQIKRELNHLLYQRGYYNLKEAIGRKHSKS

[5] = P. aeruginosa biofilm formation inhibitors, primary screen, strain PAO1, LB-PBS medium, absorbance 600 nm (AID 1176); conditions: P. aeruginosa PAO1 growth/biofilm, A600, 12 h; higher = more signal
[6] = S. cerevisiae RM11-1a growth modifiers, primary screen, strain RM11-1a, OD600, basal, 24 h (AID 1177); conditions: OD600, 24 h, higher = more signal, called active from +8 up or from −8 down;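 also: cultures grown under basal conditions with no added stressor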
[7] = E. coli acrAB mutant growth effects, primary screen, E. coli filamentation inducers, strain DRC39, OD650, 24 h (AID 1178); conditions: higher = more signal, called active from +8 up or from −8 down;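 also: growth measured as culture turbidity by optical density at 650 nm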
[8] = E. coli acrAB mutant growth effects, primary screen, E. coli filamentation inducers, strain DRC39, OD650, 48 h (AID 1179);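 also: screen aims at cell division blockers that make cells filament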; conditions: E. coli DRC39 delta-acrAB growth, higher = more signal, called active from +8 up or from −8 down
[9] = RPMI8226 myeloma cell viability, profiling panel, resazurin fluorescence, basal, 24 h, PK04 Diversity Set (AID 1180); conditions: higher = more signal;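 also: RPMI8826 multiple myeloma cell line at 5000 cells per well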
[10] = target: E3 ubiquitin-protein ligase XIAP (Homo sapiens) (UniProt P98170); test: XIAP binders, primary screen, biophysical, small-molecule microarray, fluorescence 635 nm (AID 1181); conditions: small-molecule microarray binding, higher = more signal;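 also: score merges 667 nm emission and signal to noise over triplicate slides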
E3 ubiquitin-protein ligase XIAP (Homo sapiens), sequence (P98170 whole entry, looked up): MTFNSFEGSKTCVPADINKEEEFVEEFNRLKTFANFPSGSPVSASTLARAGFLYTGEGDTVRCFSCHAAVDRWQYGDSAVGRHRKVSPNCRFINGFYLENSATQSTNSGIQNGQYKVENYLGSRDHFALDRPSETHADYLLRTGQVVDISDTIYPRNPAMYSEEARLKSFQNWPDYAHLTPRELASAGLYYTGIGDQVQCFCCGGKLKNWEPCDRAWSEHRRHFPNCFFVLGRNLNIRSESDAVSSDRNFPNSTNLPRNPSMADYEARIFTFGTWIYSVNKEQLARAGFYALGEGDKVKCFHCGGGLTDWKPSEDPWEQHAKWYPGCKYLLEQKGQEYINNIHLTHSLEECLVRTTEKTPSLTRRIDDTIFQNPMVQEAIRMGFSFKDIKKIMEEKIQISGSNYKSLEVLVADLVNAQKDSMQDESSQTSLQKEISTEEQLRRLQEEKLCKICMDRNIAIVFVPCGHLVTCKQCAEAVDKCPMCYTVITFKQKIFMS

[11] = system: XIP peptide (Xip251-270) binding; test: small-molecule binders of XIP peptide, primary screen, biochemical, small-molecule microarray, fluorescence 635/667 nm, 0.1 µg/mL protein (AID 1182); conditions: fluorescent protein binding, 635 nm, higher = more signal, called active from +8 up or from −8 down
XIP peptide (Xip251-270) = test: small-molecule binders of XIP peptide, primary screen, biochemical, small-molecule microarray, fluorescence 635/667 nm, 0.5 µg/mL protein (AID 1183); conditions: small-molecule microarray binding, fluorescence 635 nm; higher = more signal
[12] = Plasmodium falciparum growth inhibition, primary screen, strain 3D7, DAPI fluorescence, 100 nL (AID 1184);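 also: parasites grown inside human red blood cells in medium with human serum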; conditions: P. falciparum 3D7 growth, 3 d, higher = more signal
[13] = target: Homeobox protein Hox-A13 (Mus musculus) (UniProt Q62424); test: inhibitors of HoxA13-DNA binding, primary screen, biochemical, fluorescence polarization, labeled oligonucleotide (AID 1185); conditions: 15 min, higher = more signal, called active from +8 up or from −8 down
Homeobox protein Hox-A13 (Mus musculus), sequence (Q62424 whole entry, looked up): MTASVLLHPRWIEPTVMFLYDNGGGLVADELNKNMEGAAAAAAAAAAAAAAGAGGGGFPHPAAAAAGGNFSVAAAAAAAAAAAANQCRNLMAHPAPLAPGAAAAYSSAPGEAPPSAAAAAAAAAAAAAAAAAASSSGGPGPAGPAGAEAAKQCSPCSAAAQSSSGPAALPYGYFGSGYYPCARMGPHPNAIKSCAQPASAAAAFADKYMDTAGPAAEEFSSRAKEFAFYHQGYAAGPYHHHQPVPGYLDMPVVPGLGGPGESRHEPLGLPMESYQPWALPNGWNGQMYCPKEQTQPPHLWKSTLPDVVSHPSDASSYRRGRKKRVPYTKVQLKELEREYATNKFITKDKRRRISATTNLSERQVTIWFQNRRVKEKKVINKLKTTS

[14] = inhibitors of hydroxyurea-induced Chk1 phosphorylation, primary screen, imaging, HeLa, phospho-Chk1 antibody, percent positive cells (AID 1186); conditions: hydroxyurea-induced phospho-Chk1 immunofluorescence imaging, higher = more signal
[15] = inhibitors of hydroxyurea-induced Chk1 phosphorylation, primary screen, imaging, HeLa, phospho-Chk1 nuclear intensity (AID 1187); conditions: hydroxyurea-induced phospho-Chk1 immunofluorescence imaging, higher = more signal

Structure (SMILES)	z-score [1]	z-score [2]	z-score [3]	composite z-score [4]	z-score [5]	z-score [6]	z-score [7]	z-score [8]	z-score [9]	composite z-score [10]	composite z-score [11]	composite z-score (XIP peptide (Xip251-270))	z-score [12]	z-score [13]	z-score [14]	z-score [15]
CCOC(=O)C[C@H]1[C@H](OC(=O)c2ccccc2-c2ccccc2)[C@@H](NC(=O)c2ccc3ccccc3c2)c2cc(OCCCO)ccc2N1C(=O)c1ccc2ccccc2n1	1.33	0.682 (inactive)	0.288 (inactive)	0.428 (inactive)	-0.271 (inactive)	0.876 (inactive)	0.672 (inactive)	0.641 (inactive)	0.726	-0.144	0.157 (inactive)	0.171	-0.34	-2.08 (inactive)	0.308 (inactive)	-0.334 (inactive)
COC(=O)C1=CC(CCCO)=CC(C2CC2)N(Cc2sc3ccccc3c2Cl)C=C1C(=O)OC (centres undefined)	-0.908	-1.32 (inactive)	-0.944 (inactive)	-4.56 (inactive)	-0.0065 (inactive)	1.61 (inactive)	0.386 (inactive)	-0.444 (inactive)	-0.691	-0.0172	0.827 (inactive)	0.793	-2.02	-5.27 (inactive)	0.0745 (inactive)	0.263 (inactive)
CC(C)(C)N1CC=CC23O[C@@H]4/C=C\CCCOC(=O)C4[C@H]2C(=O)N(CCO)[C@@H]3C1=O (some centres undefined)	-0.636	0.0998 (inactive)	-0.0023 (inactive)	-0.252 (inactive)	0.18 (inactive)	0.338 (inactive)	-0.599 (inactive)	-0.814 (inactive)	-0.053	-0.142	-0.0146 (inactive)	0.368	-1.38	-4.95 (inactive)	0.205 (inactive)	0.299 (inactive)
COCCOC(=O)N1C(=O)[C@@]2(c3cc(C#CCNC(N)=O)ccc31)[C@H](C(=O)N1CCN(c3ncccn3)CC1)[C@H]1C(=O)O[C@H](c3ccccc3)[C@H](c3ccccc3)N1[C@@H]2c1ccccc1OCCO	0.841	2.3 (inactive)	0.0815 (inactive)	0.373 (inactive)	0.669 (inactive)	3.47 (inactive)	0.559 (inactive)	-0.438 (inactive)	0.147	0.0611	1.56 (inactive)	0.588	-2.4	-1.39 (inactive)	0.197 (inactive)	0.886 (inactive)
CC(c1ccccc1)C(O)C1C=CC2C(=O)NC(=O)C2N1Nc1ccccn1 (centres undefined)	-0.987	1.34 (inactive)	-0.757 (inactive)	0.865 (inactive)	1.33 (inactive)	1.27 (inactive)	0.15 (inactive)	0.226 (inactive)	-0.806	0.0049	0.197 (inactive)	0.676	0.196	-1.82 (inactive)	0.651 (inactive)	0.136 (inactive)
O=c1cccc(C=Cc2ccccc2)o1	0.266	-2.09 (inactive)	0.835 (inactive)	0.0681 (inactive)	-0.212 (inactive)	-0.0064 (inactive)	-0.131 (inactive)	0.761 (inactive)	-0.0628	-0.248	-0.707 (inactive)	-0.764	-0.907	-0.516 (inactive)	-0.0971 (inactive)	-0.0437 (inactive)
N#Cc1ccc(NN2C(C(O)C3CCCCC3)C=CC3C(=O)N(c4ccccc4)C(=O)C32)cc1 (centres undefined)	-0.779	-0.394 (inactive)	-0.668 (inactive)	-0.177 (inactive)	1.14 (inactive)	-0.28 (inactive)	-0.427 (inactive)	-0.673 (inactive)	-0.848	0.262	0.769 (inactive)	0.694	0.898	-2.14 (inactive)	-0.14 (inactive)	-0.0947 (inactive)
CC(C)OC(=O)CC(=O)CC(O)c1ccc(C#N)cc1 (centres undefined)	0.602	-0.0106 (inactive)	0.8 (inactive)	-1.12 (inactive)	-0.088 (inactive)	-0.608 (inactive)	-0.0611 (inactive)	1.44 (inactive)	1.43	-0.194	3.17 (inactive)	0.21	0.393	-0.306 (inactive)	-1.26 (inactive)	-1.44 (inactive)
CC(=O)NCCCC[C@@H]1NC(=O)[C@@H]2C[C@H](C(=O)NCCCCN(C)C)[C@H](c3ccc(O)cc3)N2C1=O	0.801	-0.397 (inactive)	0.925 (inactive)	-0.0536 (inactive)	-0.201 (inactive)	0.037 (inactive)	1.23 (inactive)	1.51 (inactive)	1.15	-0.23	-0.308 (inactive)	-0.208	0.101	-0.795 (inactive)	-0.396 (inactive)	-0.291 (inactive)
COC(=O)[C@@]1(Cc2ccc(OC)cc2)[C@H]2c3cc(C(=O)N4CCCC4)n(Cc4ccccn4)c3C[C@H]2CN1C(=O)c1ccccc1	-1.73	2.39 (inactive)	-1.07 (inactive)	0.81 (inactive)	0.743 (inactive)	1.13 (inactive)	-0.564 (inactive)	0.147 (inactive)	-2.2	0.0379	-0.22 (inactive)	0.329	-1.43	-5.86 (inactive)	0.613 (inactive)	0.451 (inactive)
CCOC(=O)C[C@H]1[C@H](OC(=O)c2ccc(-c3ccccc3)cc2)[C@@H](NC(=O)c2ccc3ccccc3c2)c2cc(OCCCO)ccc2N1C(=O)Cc1ccc(OC)cc1	0.339	-0.461 (inactive)	0.158 (inactive)	-0.173 (inactive)	-0.501 (inactive)	-0.169 (inactive)	0.281 (inactive)	0.454 (inactive)	0.507	0.144	-0.341 (inactive)	-0.0332	-0.884	-1.89 (inactive)	-0.192 (inactive)	0.0873 (inactive)
COc1ccc(C#Cc2ccc3c(c2)[C@]2(C(=O)N3)[C@H](C(=O)NC[C@H](O)c3ccccc3)[C@H]3C(=O)O[C@H](c4ccccc4)[C@H](c4ccccc4)N3[C@@H]2c2ccc(OCCO)cc2)cc1	-1.07	2.22 (inactive)	-1.16 (inactive)	-0.0157 (inactive)	2.55 (inactive)	2.97 (inactive)	-0.34 (inactive)	-0.151 (inactive)	-1.47	-0.125	-0.0969 (inactive)	0.715	-1.06	-0.878 (inactive)	0.63 (inactive)	0.886 (inactive)
CC(C)CNC(=O)[C@@H]1c2ccccc2C(=O)N(Cc2cc(C(F)(F)F)cc(C(F)(F)F)c2)[C@H]1c1ccc(CO)cc1	-1.16	0.578 (inactive)	0.889 (inactive)	-0.697 (inactive)	-0.171 (inactive)	0.927 (inactive)	0.898 (inactive)	0.343 (inactive)	1.29	-0.198	-0.133 (inactive)	-0.308	-1.2	-1.46 (inactive)	-0.236 (inactive)	0.21 (inactive)
Cc1ccccc1C(O)C1C=CC2C(=O)N(C)C(=O)C2N1Nc1ccccc1 (centres undefined)	-1.19	-0.532 (inactive)	-1.32 (inactive)	-0.513 (inactive)	1.07 (inactive)	-0.547 (inactive)	-0.688 (inactive)	-0.611 (inactive)	-1.61	0.179	0.381 (inactive)	0.632	1.11	-3.24 (inactive)	0.251 (inactive)	-0.594 (inactive)
NC(=O)NCC#Cc1ccc2c(c1)[C@]1(C(=O)N2)[C@H](C(=O)NC[C@H](O)c2ccccc2)[C@H]2C(=O)O[C@H](c3ccccc3)[C@H](c3ccccc3)N2[C@@H]1c1ccc(O)cc1	-0.0042	1.56 (inactive)	-0.027 (inactive)	0.389 (inactive)	1.32 (inactive)	2.12 (inactive)	0.346 (inactive)	0.0233 (inactive)	-0.518	0.15	5.26 (inactive)	0.432	0.872	-4.24 (inactive)	-0.0342 (inactive)	-0.468 (inactive)
C=CCC(OC(C)=O)[C@@H]1[C@@H](N(Cc2cccc3ccccc23)C(=O)c2ccc(C)cc2)c2cc(OCCCO)ccc2N1C(=O)Cc1ccc(OC)cc1 (some centres undefined)	1.36	-2.29 (inactive)	0.641 (inactive)	-1.6 (inactive)	0.0186 (inactive)	-1.25 (inactive)	1.59 (inactive)	1.98 (inactive)	-0.203	-0.086	-0.262 (inactive)	-0.241	-0.805	-0.287 (inactive)	-0.446 (inactive)	-0.126 (inactive)
C#CCN(C(/C=C/c1ccccc1)CO)C(C(=O)O)c1ccccc1 (centres undefined)	-0.589	-2.64 (inactive)	0.274 (inactive)	-3.17 (inactive)	-0.565 (inactive)	-0.643 (inactive)	1.6 (inactive)	-0.198 (inactive)	-0.0777	-0.175	0.194 (inactive)	-0.722	-2.23	0.9 (inactive)	0.301 (inactive)	0.353 (inactive)
CCN(CC)c1ccc(N2CC=CC34O[C@@H]5/C=C\CCCOC(=O)C5[C@H]3C(=O)N(C(CO)C(C)C)[C@@H]4C2=O)cc1 (some centres undefined)	-0.211	0.282 (inactive)	-0.2 (inactive)	-0.952 (inactive)	-0.36 (inactive)	0.831 (inactive)	-0.0034 (inactive)	0.0801 (inactive)	-0.0389	0.336	1.05 (inactive)	0.559	0.604	-6.07 (inactive)	0.169 (inactive)	-0.0477 (inactive)
O=C/C=C/c1ccc2c(c1)OCO2	0.134	-12.8 (active)	-0.155 (inactive)	-1.32 (inactive)	0.227 (inactive)	-1.87 (inactive)	-1.34 (inactive)	0.594 (inactive)	-0.211	-0.118	-0.316 (inactive)	-0.232	0.775	1.04 (inactive)	0.284 (inactive)	0.774 (inactive)
